The source of these data is PubChem BioAssay.

The nature of assay [1]: hESC survival regulators, cell-based (AID 493140).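 Also: cells exposed to compounds for four days before counting.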 The conditions noted are these: human embryonic stem cell survival screen; stronger effect = higher value.
Assay [2] is described as follows: sensitizers of A549 cells to miR-34 induction, primary screen, imaging, A549 dox-inducible miR-34, nuclei and caspase counts (AID 1347080;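 active = compounds whose cell count with miR-34 switched on is under 0.7 times the count with it off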). The following applies: A549 miR-34 inducible, Hoechst nuclei count, 48 h.
A short description of assay [3]: inhibitors of Cryptococcus chitosan production, flow cytometry, Cibacron Brilliant Red staining (AID 1347148).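 Also: compound exposure lasted three days at 37 degrees C.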 The conditions noted are these: Cryptococcus neoformans chitosan, stronger effect = lower value; at 10 µM unless noted. Background: Flow cytometry measures light scatter and fluorescence of single cells or particles in a stream.
The nature of assay [4]: circadian clock period modulators, cell-based, LOPAC library, luminescence reporter (AID 2774).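 Also: values are relative to mean of DMSO wells on each plate.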 The conditions noted are these: circadian reporter cells, at 7 µM, actives lie on both sides.
Assay [5] in a line: liver-stage malaria parasite growth inhibition, primary screen, cell-based, HepG2, luciferase luminescence, HepG2 viability (AID 624349; in the data active = parasite load remaining mostly below about 12%, no sharp cut-off; inactive = mostly above about 10%;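 also: 100% = mean of DMSO negative control wells on the same plate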). The conditions noted are these: P. berghei liver stage in HepG2, luciferase luminescence, concentration not given here; parasite load remaining: stronger effect = lower value; viability: measured here: HepG2 viability without parasites.
Assay [6] deals with Hepatitis C virus NS3 helicase. As to the kind of experiment: HCV NS3 helicase inhibitors, primary screen, biochemical, fluorescence polarization, LOPAC1280 library (AID 687035; in the data active = inhibition above about 37%). The conditions noted are these: Purified HCV NS3 helicase, Cy5-dT15 ssDNA binding fluorescence polarization; stronger effect = higher value; concentration not given here. (In general: Fluorescence polarisation rises when a labelled molecule tumbles more slowly, as on binding a larger partner.)

Assay [7] is described as follows: Cy5 fluorescence quenching or enhancement artefacts, artefact control for HCV NS3 helicase inhibitor project, biochemical, LOPAC1280 (AID 687037). The conditions noted are these: Cy5-DNA-NS3h complex fluorescence interference counterscreen. For orientation: A counterscreen serves to expose hits that act by an unwanted route or on another target.
The nature of assay [8]: phospholipid biosynthesis inhibitors in animal cells, primary screen, cell-based, LOPAC library, screen 4 (AID 1347384). The conditions noted are these: phospholipid biosynthesis inhibition screen, at 10 µM.
The nature of assay [9]: survival rescue of mitochondrial mutant cells in low glucose, primary screen, MELAS cybrids, Rieske KO mouse fibroblasts, CellTiter-Glo (AID 1508586;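 active = mean z-score across replicates of 1.96 or higher in either the MELAS or the Rieske mutant cell line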;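 also: z relative to plate mean and SD of compound and empty wells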).
Assay [10] in a line: viability rescue of complex I mutant cybrids, primary screen, cell-based, galactose medium, ATP luminescence (AID 1645843;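 active = z-score of at least 1.8 in each of two replicates, scored against plate mean and spread of sample wells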;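 also: positive z means more ATP and so rescue of galactose-driven cybrid death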). The following applies: complex I mutant cybrid cells, 72 h, stronger effect = higher value.
Assay [11] in a line: modifiers of HSF1 nuclear foci, imaging, Selleck Cancer Library (AID 1347162; in the data active = plate-normalised HSF1 focus index below about 0.46). The following applies: human cells, at 10 µM; SSMD: measured here: HSF1 foci SSMD mean; cell count: measured here: cell number; plate-normalised HSF1 focus index: stronger effect = lower value.
Setting [12] is: stronger effect = lower value, cell number ratio, induced over uninduced.
[13] abbreviates: measured here: relative caspase fold change +Dox/-Dox.
Setting [14] is: measured here: total cells with miR-34 induction, stronger effect = lower value.
Setting [15] is: measured here: total cells without miR-34 induction.
Setting [16] is: MELAS cybrid survival, CellTiter-Glo 48 h, stronger effect = higher value.
Setting [17] is: Rieske KO mouse fibroblast survival, CellTiter-Glo 72 h.

Several values for one entry are separate records, joined by “and”; a condition that tells them apart may be missing. Identical values can stand only once. Some structures have more than one record in an assay (separate samples or runs), and their calls can disagree. Activity calls are given as the source filed them. Unless noted, no rule for the calls is given here.

Turning to `CC(C)=CCC/C(C)=C/CC/C(C)=C/CSCC(=O)O`, in assay [1], the survival is 89.7 (inactive). Further, the fold change in assay [2] (setting [12]) was 0.964 (inactive) and 0.982 (inactive); in assay [2] (setting [13]) it was 1.23 and 1.52. Besides, the cell count in assay [2] (setting [14]) is 5900; in assay [2] (setting [15]) it was 6120 and 6010. Moreover, in [3], the fold fluorescence is 2.64 (inactive).

For the compound `CCCCC[C@H](O)/C=C/[C@H]1C(=O)C[C@H](O)[C@@H]1C/C=C\CCCC(=O)O`, the survival in [1] was 96.1 (inactive). Also, the fold change in assay [2] (setting [12]) was 0.966 (inactive) and 0.979 (inactive); in [2] (setting [13]), 1.13 and 1.66. The cell count in [2] (setting [14]) is 6220 and 5740; in [2] (setting [15]), 6440 and 5870. Further, the fold fluorescence in assay [3] was 3.99 (inactive).

Regarding `O=C(O)CCC/C=C\CC1C2CCC(O2)C1CNNC(=O)Nc1ccccc1` (centres undefined), the survival in assay [1] is 88.6 (inactive). Besides, the fold change in assay [2] (setting [12]) was 0.964 (inactive) and 0.895 (inactive); in assay [2] (setting [13]), 1.45 and 1.09. Further, the cell count in assay [2] (setting [14]) was 5700 and 5510; in assay [2] (setting [15]), 5910 and 6160. In addition, in assay [3], the fold fluorescence was 4.39 (inactive).

With `CCCCC/C=C\C/C=C\C/C=C\C/C=C\CCCCCC(=O)O`, the survival in assay [1] is 79.5 (inactive). The fold change is 1.01 (inactive) and 0.958 (inactive) in assay [2] (setting [12]); 1.23 and 0.967 in assay [2] (setting [13]). Also, the cell count is 6030 and 5700 in [2] (setting [14]); 5980 and 5950 in assay [2] (setting [15]). In assay [3], the fold fluorescence was 4.08 (inactive).

As for `CCCCCCCCCCCCC/C=C/[C@@H](O)[C@H](CO)NCCCCCCCC`, the survival in [1] is 61.3 (inactive). The fold change in assay [2] (setting [12]) was 0.925 (inactive) and 1 (inactive); in assay [2] (setting [13]), 1.2 and 0.737. The cell count in assay [2] (setting [14]) was 5120 and 5820; in assay [2] (setting [15]), 5540 and 5810. Besides, the fold fluorescence in assay [3] is 10.3 (inactive).

Take `CCCCCC#CCC#CCC#CCC#CCCCC(=O)O`: in assay [1], the survival is 87.3 (inactive). Moreover, the fold change in [2] (setting [12]) is 0.956 (inactive) and 0.974 (inactive); in [2] (setting [13]), 1.11 and 0.98. Besides, the cell count in [2] (setting [14]) was 5420 and 5670; in assay [2] (setting [15]), 5670 and 5820. The fold fluorescence in assay [3] was 5.73 (inactive).

Consider `CCCCC/C=C/C=C1/C(=O)C=C[C@@H]1C/C=C\CCCC(=O)O`, for which the survival in assay [1] was 82.2 (inactive). The fold change is 1.04 (inactive) and 0.838 (inactive) and 1.58 (inactive) in [2] (setting [12]); 1.45 and 1.36 and 1.03 in [2] (setting [13]). For the same compound, the cell count is 5600 and 6330 and 6250 in assay [2] (setting [14]); 5380 and 7550 and 3960 in assay [2] (setting [15]). In [3], the fold fluorescence was 6.54 (inactive).

Take `CC/C=C\C/C=C\C/C=C\C/C=C\C/C=C\CCCC(=O)O`: the survival in assay [1] was 106 (inactive). Besides, the fold change in assay [2] (setting [12]) was 0.976 (inactive) and 0.979 (inactive); in assay [2] (setting [13]) it was 0.982 and 0.878. The cell count in [2] (setting [14]) is 5680 and 5960; in assay [2] (setting [15]), 5820 and 6080. Besides, in [3], the fold fluorescence was 4.6 (inactive).

On to `CC(=O)N[C@@H](CSC/C=C(\C)CC/C=C(\C)CC/C=C(\C)CCC=C(C)C)C(=O)O`, for which, in [1], the survival is 106 (inactive). The fold change is 0.941 (inactive) and 0.949 (inactive) in assay [2] (setting [12]); 1.39 and 0.928 in assay [2] (setting [13]). Moreover, the cell count in [2] (setting [14]) was 6090 and 5570; in assay [2] (setting [15]), 6470 and 5860. Moreover, in assay [3], the fold fluorescence was 5.22 (inactive).

With `O=C(O)CNC(=O)C(CS)Cc1ccccc1` (centres undefined), the period change in [4] is -0.18 h (inactive). Further, in [1], the survival is 4.92 (inactive). Also, in assay [5], the parasite load remaining was 144% (inactive) and 78.5% (inactive). The viability (as a rule, a read-out of living cells in per cent, often relative to untreated cells) in [5] is 103% and 75.5%. Moreover, in assay [6], the inhibition (usually the change of the read-out against control, counted positive when it falls) is 0% (inactive). For the same compound, in assay [7], the fluorescence ratio (interference) is 1 (inactive). Further, the fold change in assay [2] (setting [12]) was 0.968 (inactive) and 0.835 (inactive) and 1 (inactive); in assay [2] (setting [13]), 1.08 and 1.52 and 1.29. Moreover, the cell count in [2] (setting [14]) is 9910 and 8670 and 5950; in assay [2] (setting [15]), 10200 and 10400 and 5920. The compound was classed as inactive in [8]. The z-score was -0.922 (inactive) in assay [9] (setting [16]), 0.154 in assay [9] (setting [17]) and 0.48 (inactive) in [10].

For `CCCCC/C=C\C/C=C\C/C=C\CCCCCCC(=O)O`, the survival in [1] was 92.4 (inactive). Moreover, the fold change was 1.02 (inactive) and 1.05 (inactive) in assay [2] (setting [12]); 1.28 and 1.4 in assay [2] (setting [13]). Moreover, the cell count in assay [2] (setting [14]) was 5830 and 6270; in [2] (setting [15]), 5710 and 6000. In addition, the fold fluorescence in assay [3] was 4.94 (inactive).

Consider `CC(C)(C)[C@]1(O)CCN2C[C@H]3c4ccccc4CCc4cccc(c43)[C@@H]2C1`, for which, in assay [4], the period change is 0.045 hour (inactive) and 0.1 hour (inactive). In assay [5], the parasite load remaining is 63.7% (inactive). Further, in assay [5], the viability came out at 156%. For the same compound, the inhibition in assay [6] is 0% (inactive) and -5% (inactive). For the same compound, the fluorescence ratio (interference) in assay [7] was 1 (inactive). For the same compound, the fold change in [2] (setting [12]) is 1.18 (inactive) and 1.07 (inactive) and 0.945 (inactive); in assay [2] (setting [13]), 1.07 and 1.2 and 1.29. The cell count is 6310 and 6160 and 8940 in [2] (setting [14]); 5360 and 5740 and 9460 in assay [2] (setting [15]). In addition, in [8], the result was inactive. Also, the z-score is 0.22 (inactive) in [9] (setting [16]); -0.23 in assay [9] (setting [17]); -1.48 (inactive) and -1.34 (inactive) and -0.325 (inactive) in assay [10].

Take `COc1ccccc1N1CCN(CCCCNC(=O)c2ccc3ccccc3c2)CC1`: the period change in [4] is 0.185 h (inactive). The parasite load remaining in assay [5] was 110% (inactive) and 55% (inactive). For the same compound, in assay [5], the viability is 97.7% and 74.2%. Besides, the inhibition in [6] was -1% (inactive). Also, in [7], the fluorescence ratio (interference) was 1 (inactive). The fold change in [2] (setting [12]) was 1.04 (inactive) and 0.819 (inactive); in [2] (setting [13]) it was 1.41 and 1.7. Moreover, the cell count in [2] (setting [14]) was 7170 and 7370; in assay [2] (setting [15]), 6900 and 9000. Moreover, the compound was called inactive in [8]. The z-score in [9] (setting [16]) is -0.843 (inactive); in assay [9] (setting [17]), 0.134; in assay [10], -0.51 (inactive).

With `CCCCC[C@H](O)/C=C/[C@H]1C=CC(=O)[C@@H]1CCCCCCC(=O)O`, in assay [1], the survival is 103 (inactive). The fold change was 0.912 (inactive) and 0.844 (inactive) in assay [2] (setting [12]); 1.4 and 1.79 in assay [2] (setting [13]). For the same compound, the cell count in assay [2] (setting [14]) is 5980 and 4550; in assay [2] (setting [15]), 6560 and 5390. In assay [3], the fold fluorescence is 4.35 (inactive).

In the case of `CCCCCCCC(=O)OC[C@H](CO)OC(=O)CCCCCCC`, the survival in assay [1] is 75.3 (inactive). The fold change in assay [2] (setting [12]) is 1 (inactive) and 1.04 (inactive); in assay [2] (setting [13]), 1.36 and 0.811. In addition, the cell count in assay [2] (setting [14]) was 5210 and 5590; in assay [2] (setting [15]) it was 5190 and 5400. For the same compound, in assay [3], the fold fluorescence was 6.5 (inactive).

On to `Nc1ccc2ncnc(NCCc3ccc(Oc4ccccc4)cc3)c2c1`, for which the parasite load remaining in assay [5] is 1.5% (active). Further, the viability in [5] stood at 70.6%. The fold change in [2] (setting [12]) was 0.738 (inactive) and 0.708 (inactive) and 0.683 (active); in [2] (setting [13]), 1.4 and 1.31 and 3.23. The cell count in assay [2] (setting [14]) was 2180 and 3030 and 5480; in assay [2] (setting [15]), 2950 and 4280 and 8020; in assay [11], 2600. The compound further showed an SSMD in assay [11] of -5.88. The plate-normalised HSF1 focus index in [11] is 0.65 (inactive). The z-score is -0.305 (inactive) in assay [9] (setting [16]) and -0.135 in assay [9] (setting [17]).

`CCCCCCCCCCCCC/C=C/[C@@H](O)[C@H](CO)NC(=O)CCCCCCC`: the survival in [1] was 77.3 (inactive). For the same compound, the fold change in assay [2] (setting [12]) was 0.885 (inactive) and 1 (inactive); in assay [2] (setting [13]), 2.05 and 0.909. For the same compound, the cell count in assay [2] (setting [14]) was 5260 and 5480; in assay [2] (setting [15]) it was 5940 and 5480. Moreover, in assay [3], the fold fluorescence is 4.66 (inactive).
